In ChEMBL document CHEMBL1961873, “Compounds: GSK PKIS; Assays: Nanosyn kinase panel” (2012) one finds inhibition data, which are given here for 17 molecules.

For assay [1], the target named is Platelet-derived growth factor receptor beta (Homo sapiens) (UniProt P09619). The note with it: at 1 µM.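 Note: each value is a mean percent inhibition.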
Assay [2] addresses Tyrosine-protein kinase FRK (Homo sapiens) (UniProt P42685). The following applies: at 0.1 µM.
For assay [3] the target is unchanged. The note with it: at 1 µM.
In assay [4] the target is Protein-tyrosine kinase 2-beta (Homo sapiens) (UniProt Q14289). The following applies: at 0.1 µM.
For assay [5] the target is unchanged. The following applies: at 1 µM.
Assay [6] has as its target Proto-oncogene tyrosine-protein kinase receptor Ret (Homo sapiens) (UniProt P07949). The note with it: at 0.1 µM.
Assay [7] has the same target. The following applies: at 1 µM.
Assay [8] relates to Proto-oncogene tyrosine-protein kinase receptor Ret (Homo sapiens), P07949 [V804L]. The following applies: at 0.1 µM.
For assay [9] the test system is unchanged. The note with it: at 1 µM.
The test system of assay [10] is Proto-oncogene tyrosine-protein kinase receptor Ret (Homo sapiens), P07949 [Y791F]. The following applies: at 0.1 µM.
Chain of Proto-oncogene tyrosine-protein kinase receptor Ret (Homo sapiens), P07949 [Y791F] (P07949 whole entry Y791F): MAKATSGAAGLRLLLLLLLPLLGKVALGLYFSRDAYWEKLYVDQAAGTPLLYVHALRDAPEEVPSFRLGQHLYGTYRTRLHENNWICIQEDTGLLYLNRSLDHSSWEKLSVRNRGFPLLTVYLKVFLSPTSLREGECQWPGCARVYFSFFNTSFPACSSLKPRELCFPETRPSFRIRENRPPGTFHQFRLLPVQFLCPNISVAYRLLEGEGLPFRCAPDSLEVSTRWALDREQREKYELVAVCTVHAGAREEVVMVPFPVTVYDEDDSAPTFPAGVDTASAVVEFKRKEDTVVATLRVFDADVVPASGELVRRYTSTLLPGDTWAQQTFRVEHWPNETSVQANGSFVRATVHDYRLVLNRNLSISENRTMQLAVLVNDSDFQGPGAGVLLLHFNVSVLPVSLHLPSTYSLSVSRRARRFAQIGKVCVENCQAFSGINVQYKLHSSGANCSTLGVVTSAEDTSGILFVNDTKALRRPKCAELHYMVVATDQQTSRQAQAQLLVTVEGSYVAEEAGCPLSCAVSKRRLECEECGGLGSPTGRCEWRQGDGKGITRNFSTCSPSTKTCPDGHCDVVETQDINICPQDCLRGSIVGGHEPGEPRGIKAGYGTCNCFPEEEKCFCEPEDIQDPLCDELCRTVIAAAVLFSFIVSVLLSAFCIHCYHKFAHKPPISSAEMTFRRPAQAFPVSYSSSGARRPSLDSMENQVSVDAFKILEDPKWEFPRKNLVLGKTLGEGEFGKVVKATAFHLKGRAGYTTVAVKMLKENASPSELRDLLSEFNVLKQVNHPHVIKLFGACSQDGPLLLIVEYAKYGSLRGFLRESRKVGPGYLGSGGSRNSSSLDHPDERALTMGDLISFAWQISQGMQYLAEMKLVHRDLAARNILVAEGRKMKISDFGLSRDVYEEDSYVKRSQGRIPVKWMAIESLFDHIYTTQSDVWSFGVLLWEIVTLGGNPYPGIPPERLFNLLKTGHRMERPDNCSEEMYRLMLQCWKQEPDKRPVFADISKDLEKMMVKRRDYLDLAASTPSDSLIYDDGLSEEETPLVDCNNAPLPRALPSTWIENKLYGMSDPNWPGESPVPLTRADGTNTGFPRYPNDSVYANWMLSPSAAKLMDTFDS

Chain of Protein-tyrosine kinase 2-beta (Homo sapiens) (Q14289 whole entry, looked up): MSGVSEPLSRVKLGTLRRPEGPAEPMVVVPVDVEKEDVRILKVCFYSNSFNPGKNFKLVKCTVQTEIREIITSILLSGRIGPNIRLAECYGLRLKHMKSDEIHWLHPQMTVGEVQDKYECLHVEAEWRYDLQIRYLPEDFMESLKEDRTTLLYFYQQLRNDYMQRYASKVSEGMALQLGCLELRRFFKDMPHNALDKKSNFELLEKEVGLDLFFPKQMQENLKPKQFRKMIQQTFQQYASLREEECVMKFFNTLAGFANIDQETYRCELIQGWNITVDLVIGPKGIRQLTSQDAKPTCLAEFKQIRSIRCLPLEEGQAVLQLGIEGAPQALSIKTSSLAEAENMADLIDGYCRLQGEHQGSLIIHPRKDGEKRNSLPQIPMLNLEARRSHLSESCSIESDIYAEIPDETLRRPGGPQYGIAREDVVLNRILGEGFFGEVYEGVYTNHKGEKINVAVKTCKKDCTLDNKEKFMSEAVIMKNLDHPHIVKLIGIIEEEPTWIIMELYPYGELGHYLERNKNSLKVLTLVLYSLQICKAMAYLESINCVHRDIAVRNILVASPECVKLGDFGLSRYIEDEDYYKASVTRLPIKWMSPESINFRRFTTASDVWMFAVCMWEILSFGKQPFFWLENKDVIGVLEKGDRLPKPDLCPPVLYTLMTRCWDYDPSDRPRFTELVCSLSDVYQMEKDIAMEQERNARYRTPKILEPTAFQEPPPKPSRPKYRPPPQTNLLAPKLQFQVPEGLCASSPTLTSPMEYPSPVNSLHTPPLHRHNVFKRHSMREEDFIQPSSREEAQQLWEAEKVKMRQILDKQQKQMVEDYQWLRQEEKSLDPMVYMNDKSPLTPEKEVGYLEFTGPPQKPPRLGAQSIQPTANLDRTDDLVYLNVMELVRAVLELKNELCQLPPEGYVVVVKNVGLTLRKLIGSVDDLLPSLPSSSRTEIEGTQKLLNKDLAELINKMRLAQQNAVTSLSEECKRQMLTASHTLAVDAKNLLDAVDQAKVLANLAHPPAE
Chain of Proto-oncogene tyrosine-protein kinase receptor Ret (Homo sapiens) (P07949 whole entry): as the sequence (P07949 whole entry Y791F) above, with F791Y counted along it
Chain of Platelet-derived growth factor receptor beta (Homo sapiens) (P09619 whole entry): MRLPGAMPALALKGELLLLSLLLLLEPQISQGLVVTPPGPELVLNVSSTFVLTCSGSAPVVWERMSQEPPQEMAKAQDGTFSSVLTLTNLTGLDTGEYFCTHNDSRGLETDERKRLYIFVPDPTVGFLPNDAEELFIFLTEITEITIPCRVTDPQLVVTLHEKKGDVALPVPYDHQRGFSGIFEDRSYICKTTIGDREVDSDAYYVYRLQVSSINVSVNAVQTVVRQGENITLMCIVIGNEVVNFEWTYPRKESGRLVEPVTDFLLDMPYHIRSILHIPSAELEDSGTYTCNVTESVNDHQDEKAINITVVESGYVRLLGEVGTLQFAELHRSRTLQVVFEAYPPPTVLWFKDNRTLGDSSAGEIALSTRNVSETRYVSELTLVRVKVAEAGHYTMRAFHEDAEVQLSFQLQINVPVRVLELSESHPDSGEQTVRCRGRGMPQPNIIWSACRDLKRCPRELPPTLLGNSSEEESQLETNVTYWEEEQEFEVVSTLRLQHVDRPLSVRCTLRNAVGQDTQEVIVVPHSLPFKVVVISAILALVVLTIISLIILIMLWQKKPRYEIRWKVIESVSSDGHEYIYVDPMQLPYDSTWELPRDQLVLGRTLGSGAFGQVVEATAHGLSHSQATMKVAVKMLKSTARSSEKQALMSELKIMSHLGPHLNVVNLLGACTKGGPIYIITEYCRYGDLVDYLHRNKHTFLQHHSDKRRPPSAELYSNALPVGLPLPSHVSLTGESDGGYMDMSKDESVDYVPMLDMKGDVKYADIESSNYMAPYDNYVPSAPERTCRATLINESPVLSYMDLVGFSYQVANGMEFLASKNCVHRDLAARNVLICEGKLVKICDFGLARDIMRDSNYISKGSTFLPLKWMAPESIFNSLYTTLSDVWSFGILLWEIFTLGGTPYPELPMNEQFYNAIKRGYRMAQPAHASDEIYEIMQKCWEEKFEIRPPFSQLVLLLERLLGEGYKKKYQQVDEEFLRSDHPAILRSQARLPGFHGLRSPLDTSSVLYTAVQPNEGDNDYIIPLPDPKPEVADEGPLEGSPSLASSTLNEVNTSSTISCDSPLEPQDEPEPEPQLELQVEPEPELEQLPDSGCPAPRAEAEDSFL
Chain of Proto-oncogene tyrosine-protein kinase receptor Ret (Homo sapiens), P07949 [V804L] (P07949 whole entry V804L): as the sequence (P07949 whole entry Y791F) above, with F791Y, V804L counted along it
Chain of Tyrosine-protein kinase FRK (Homo sapiens) (P42685 whole entry): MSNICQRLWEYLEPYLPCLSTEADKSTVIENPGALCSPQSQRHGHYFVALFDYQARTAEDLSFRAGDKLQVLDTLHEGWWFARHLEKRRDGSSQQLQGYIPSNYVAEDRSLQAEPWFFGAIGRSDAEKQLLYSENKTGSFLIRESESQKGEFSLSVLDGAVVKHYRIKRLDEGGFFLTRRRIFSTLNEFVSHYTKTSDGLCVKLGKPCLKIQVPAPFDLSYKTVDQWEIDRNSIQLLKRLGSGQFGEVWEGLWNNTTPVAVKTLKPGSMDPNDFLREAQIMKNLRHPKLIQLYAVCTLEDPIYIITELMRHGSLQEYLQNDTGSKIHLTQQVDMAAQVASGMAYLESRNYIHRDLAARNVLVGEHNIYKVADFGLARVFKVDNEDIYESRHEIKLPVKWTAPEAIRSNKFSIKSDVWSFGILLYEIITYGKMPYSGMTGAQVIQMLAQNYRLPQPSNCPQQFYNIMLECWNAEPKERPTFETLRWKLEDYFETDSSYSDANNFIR

As for `COc1cc2ncnc(Nc3ccc(C)c(O)c3)c2cc1OC`, the inhibition (in general, the change of the read-out against control, counted positive when it falls) came out at 76.6% in assay [1]; 7.74% in assay [2]; 19.9% in assay [3]; 12.5% in [4]; 18.9% in assay [5]; 83.6% in assay [6]. For the same molecule, the inhibition in assay [7] was found to be 89.4%; in assay [8], 3.3%; in assay [9], 11.3%; in assay [10], 76.8%.

Consider `Cc1ccc2c(c1)/C(=N/Nc1ccc(S(N)(=O)=O)cc1)C(=O)N2`, for which the inhibition in assay [1] was 31.7%; in assay [2] it was -0.61%; in [3], 0.7%; in assay [4] it was 1.76%; in assay [5], 0.28%; in assay [6], 3.85%. For the same molecule, the inhibition in assay [7] amounted to 18.8%; in assay [8] it was 7.64%; in assay [9] it was 35.4%; in assay [10], 8.06%.

Regarding `NS(=O)(=O)c1cccc(-c2cc3ccncc3cc2OCc2ccccc2)c1`, the inhibition stood at 11.8% in assay [1]; 3.66% in assay [2]; 1.68% in [3]; 6.15% in assay [6]; 14.3% in assay [7]; 6.02% in [8]. Further, the inhibition in assay [9] was determined as 14.3%; in assay [10], 12.6%.

Take `Cc1cc(Cl)cc2c1NC(=O)C2=NNc1ccc(S(N)(=O)=O)cc1`: the inhibition in [1] was 6.52%; in [2], 1.54%; in [3], 3.32%; in assay [6], 2.45%; in assay [7], -0.28%; in assay [8], 3.83%. Further, the inhibition is 7.51% in assay [9] and -0.41% in [10].

In the case of `O=C1Nc2ccccc2/C1=C/Nc1ccc2[nH]c(=O)[nH]c2c1`, the inhibition is 56.7% in assay [1]; 6.33% in assay [2]; 8.07% in assay [3]; 20.6% in [4]; 46.4% in [5]; 23.7% in assay [6]. The inhibition is 61.3% in [7], 32.4% in [8], 75.4% in assay [9] and 25.8% in [10].

As to `O=C1Nc2ccc(-c3cccnc3)cc2C1=Cc1cc(Br)c(O)c(Br)c1`, the inhibition is 1.84% in [2]; 5.49% in [3]; 9.77% in assay [4]; 9.16% in assay [5]; -0.83% in assay [6]; 7.95% in [7]. In addition, the inhibition in assay [8] amounted to 2.79%; in assay [9], 16.2%; in [10] it was 8.02%.

Turning to `CN(C)C(=O)O[C@@H]1CN[C@@H](C#Cc2cc3ncnc(Nc4ccc(OCc5cccc(F)c5)c(Cl)c4)c3s2)C1`, the inhibition was 9.98% in [1]; 0.71% in assay [2]; 2.18% in assay [3]; -3.27% in assay [4]; 3.14% in assay [5]; 3.72% in assay [6]. The inhibition in [7] is 4.94%; in assay [8], 0.31%; in [9] it was -0.74%; in assay [10] it was 3.85%.

Take `CC(C)c1ccc2c(c1)NC(=O)/C2=N/Nc1ccc(S(N)(=O)=O)cc1`: the inhibition in assay [1] is 29.8%; in assay [2] it was -0.9%; in [3], 2.77%; in assay [6], 8.25%; in assay [7] it was 34%; in [8], 1.58%. The values for the inhibition in [9] and in assay [10] were 6.41% and 4.75%, respectively.

In the case of `NS(=O)(=O)c1cccc(Nc2cc(-c3ccc(F)cc3)n[nH]2)c1`, the inhibition in [1] was determined as 38%; in assay [2], 1.05%; in assay [3], 2.07%; in assay [4] it was 7.64%; in assay [5] it was 12.6%; in assay [6], 4.74%. For the same molecule, the inhibition is 17.9% in [7], 5.42% in [8], 25.3% in [9] and 3.26% in assay [10].

As for `CS(=O)(=O)Nc1cccc(-c2ccc3c(NC(=O)C4CC4)n[nH]c3c2)c1`, the inhibition is 7.8% in assay [1]; 0.86% in assay [2]; 0.42% in assay [3]; 2.77% in [4]; 3.01% in assay [5]; -0.07% in assay [6]. Also, the inhibition in assay [7] was 15.4%; in assay [8] it was -3.08%; in assay [9], -1.31%; in assay [10], 1.94%.

Regarding `C[C@@H](Oc1cc(-n2cnc3ccc(OC[C@@H](O)CO)cc32)sc1C(N)=O)c1ccccc1Cl`, the inhibition in assay [1] was 54.6%; in assay [2], 0.8%; in assay [3], 2.17%; in assay [4], -2.91%; in [5], -1.09%; in [6] it was 0.87%. In addition, the inhibition in assay [7] was 7.49%; in assay [8], 2.02%; in assay [9], 5.35%; in assay [10], -0.83%.

As to `Nc1nccc(-c2c(-c3ccc(F)cc3)nn3cc(C(F)(F)F)ccc23)n1`, the inhibition was 2.13% in assay [1]; -1.38% in assay [2]; 1.04% in [3]; 2.76% in [6]; -0.03% in assay [7]; 0.95% in [8]. Moreover, the inhibition in assay [9] was 0.97%; in assay [10], -0.45%.

In the case of `Cc1cc(O)cc(C)c1/C=C/c1cncc(C(=O)N(C)C)c1`, the inhibition in assay [1] is 10%; in [2], -0.14%; in assay [3], 1.73%; in [4] it was 5.04%; in assay [5], 3.05%; in assay [6], 8.48%. The inhibition in assay [7] worked out at 11.8%; in assay [8], 6.64%; in assay [9], 9.06%; in [10], 8.23%.

For the molecule `COc1ccc(-c2nn3ncccc3c2-c2ccnc(Nc3cccc(C(F)(F)F)c3)n2)cc1`, the inhibition in assay [1] turned out to be 5.95%; in assay [2], 1.12%; in assay [3] it was 2.91%; in assay [4], 6.13%; in [5], 6.4%; in assay [6], 2.63%. Besides, the inhibition in assay [8] is 2.06%; in [9], 3.74%; in [10] it was 3.38%.

Consider `CCS(=O)(=O)c1ccc(OC)c(Nc2nccc(N(C)c3ccc4c(C)n[nH]c4c3)n2)c1`, for which the inhibition in assay [1] was 70.9%; in [2], 20.6%; in assay [3], 70.2%; in assay [4] it was 4%; in assay [5], 19%; in assay [6], 64.8%. Moreover, the inhibition in assay [7] is 83.5%; in [8], 4.04%; in assay [9] it was 8.57%; in assay [10] it was 58.1%.

Consider `Cc1cc(-c2ccccn2)cc(C)c1/C=C/c1cncc(-c2nn[nH]n2)c1`, for which the inhibition in assay [1] is 13.4%; in assay [2], 1.59%; in [3] it was 4.57%; in assay [4], 3.75%; in assay [5], 13.3%; in assay [6], 5.88%. The inhibition in [7] amounted to 5.38%; in [8], 3.85%; in [9] it was 5.09%; in assay [10], 5.19%.

As for `COC(=O)c1ccc2c(c1)C(=Cc1cc(Br)c(O)c(Br)c1)C(=O)N2`, the inhibition was found to be 6.26% in assay [1]; 1.55% in assay [2]; 7.02% in [3]; 3.82% in [4]; 13.8% in assay [5]; 7.67% in assay [6]. For the same molecule, the inhibition in assay [7] was found to be 25.8%; in assay [8], 7.28%; in assay [9] it was 39.8%; in assay [10], 12.2%.
